# Experimental data reported in the supplement of paper PMC3334620.
# Whole data set: some 33,000 sequences, median “E-score (-0.5 to 0.5)” near -0.035, cut for the highest 2% near 0.35. The entries come from a sample that favours the highest values as a whole.
# Molecular target: T1, Pdr3 (UniProt P33200)
# T1 sequence: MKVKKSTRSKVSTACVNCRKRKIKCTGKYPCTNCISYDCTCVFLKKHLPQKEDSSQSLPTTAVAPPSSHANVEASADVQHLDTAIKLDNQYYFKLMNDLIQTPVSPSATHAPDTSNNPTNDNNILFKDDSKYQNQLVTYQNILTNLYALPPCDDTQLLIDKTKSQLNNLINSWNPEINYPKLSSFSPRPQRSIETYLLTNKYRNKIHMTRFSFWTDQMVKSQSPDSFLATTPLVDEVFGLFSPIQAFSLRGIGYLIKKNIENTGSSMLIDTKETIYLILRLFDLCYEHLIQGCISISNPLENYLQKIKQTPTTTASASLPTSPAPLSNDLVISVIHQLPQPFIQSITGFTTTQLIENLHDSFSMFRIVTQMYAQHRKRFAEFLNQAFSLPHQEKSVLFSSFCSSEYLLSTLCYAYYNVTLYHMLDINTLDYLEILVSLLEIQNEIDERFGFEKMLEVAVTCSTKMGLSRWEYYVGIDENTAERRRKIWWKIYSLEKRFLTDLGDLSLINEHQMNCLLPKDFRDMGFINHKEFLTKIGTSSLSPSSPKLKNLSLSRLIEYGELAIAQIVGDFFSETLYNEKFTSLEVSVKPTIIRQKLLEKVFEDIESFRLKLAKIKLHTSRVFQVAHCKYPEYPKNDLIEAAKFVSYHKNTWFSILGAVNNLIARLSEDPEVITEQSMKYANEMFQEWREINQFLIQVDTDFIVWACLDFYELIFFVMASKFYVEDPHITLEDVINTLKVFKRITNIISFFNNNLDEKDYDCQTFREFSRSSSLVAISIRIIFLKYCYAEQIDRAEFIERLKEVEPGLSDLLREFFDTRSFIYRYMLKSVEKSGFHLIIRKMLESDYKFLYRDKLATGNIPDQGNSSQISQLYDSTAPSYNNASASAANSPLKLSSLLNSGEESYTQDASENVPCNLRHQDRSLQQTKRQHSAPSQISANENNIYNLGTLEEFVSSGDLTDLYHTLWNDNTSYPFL
# Assay: PBM E-score (8-mer binding enrichment) (E-score (-0.5 to 0.5)); higher = stronger / more preferred TF binding
# Details: protein concentration: 200 nM; construct: GST-full length
# Protocol: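 Universal 'all 10-mer' protein binding microarrays (Agilent AMADID 015681) probed with GST-tagged S. cerevisiae TFs (full-length or DBD) made by in vitro transcription/translation (PURExpress), about 100-200 nM. Bound TF was detected with fluorescent anti-GST. Each ungapped 8-mer (which stands for itself and its reverse complement) is scored by the PBM enrichment score (E-score), a modified Wilcoxon-Mann-Whitney statistic from -0.5 to +0.5, computed with the Universal PBM Analysis Suite. Scale: above 0.35 generally sequence-specific binding.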
row,Sequence,PBM E-score
1,ATAGCGTC,-0.153
2,AGAATGCG,0.0628
3,ACATTCCG,0.439
4,CGCGCCCG,0.23
5,ACAATGCT,-0.171
6,AACCTTTG,-0.165
7,GGCCCGGA,0.336
8,CGGGAAAC,0.309
9,ATGGAATA,0.205
10,AGTCCCGA,0.147
11,AATTTCCC,0.0432
12,CCGGATCC,0.433
13,GATCCGGA,0.437
14,ACCGGGCG,0.0259
15,TCCGCAGA,0.258
16,ATGCCCTC,-0.0557
17,AGGAACAC,0.168
18,CCGGAACA,0.471
19,ACCCACAG,-0.278
20,TATCGAGA,-0.0727
21,GAGCCGCA,0.044
22,CGCGGTAG,0.282
23,CTGCGGTA,-0.0102
24,ATTATCCA,0.0658
25,ACACAGGG,0.0204
26,CCCCGAAG,0.144

row,Sequence,PBM E-score
1,AAGGTCAG,-0.201
2,CCGGAGCG,0.37
3,CGGTACCG,0.362
4,AGGCGGAA,0.35
5,CGTTAGAG,-0.0371
6,CCCCCGGA,0.311
7,GTCTTCAA,-0.189
8,AAGGGCAC,-0.157
9,ACGGGTCC,0.186
10,GCCCGGTA,0.102
11,TGCCGTAA,-0.187
12,TATGTCAA,0.0343
13,CGTGGACA,0.108
14,GTGCCGGA,0.369
15,ACAACGGA,0.375
16,AAGCCCGT,-0.162
17,GCTACGAC,0.0127
18,ATGGAACA,-0.0996
19,CCCCGGCG,0.162
20,CCGGATTA,0.385
21,CATAACCG,0.135
22,ATCACGGG,0.0804
23,CGGATATC,0.391
24,AGATCTCC,0.0532
25,ATACGGAA,0.439
26,AACAGCAT,-0.0321

row,Sequence,PBM E-score
1,ACCGCGCT,0.139
2,TCGGGTAA,0.0953
3,GGCTGTTA,0.0369
4,GAGCGGGC,0.113
5,AAATTCCG,0.418
6,AACCCGCA,0.18
7,AGGAACCG,0.123
8,ATACAGCG,-0.116
9,GGTCCGCA,0.28
10,GGGGATAA,0.0548
11,ATCTCCGA,0.324
12,ACCGCGTA,0.174
13,CGAAAAAG,0.159
14,CTATCCTA,-0.0548
15,GCCGGGGA,0.2
16,GTCCGCAA,0.259
17,AAACTTAG,-0.216
18,AGCGGGAA,0.232
19,CGGCGGAC,0.289
20,ATATCCGG,0.384
21,AAAGGCAA,-0.0369
22,GTGGAATA,0.122
23,CAGATCCC,0.0667
24,TCTGGCAA,0.0125
25,AGAGCGAC,-0.135
26,GCCGGGAA,0.304

row,Sequence,PBM E-score
1,CTGAACTC,-0.215
2,GCGACGGA,0.374
3,ACTTTCAG,-0.184
4,CGACGGAG,0.331
5,CGAGCGGA,0.359
6,CCCGATCG,0.234
7,AAGCCCGG,0.379
8,CGCTTCGC,-0.0359
9,CAGGAACC,-0.124
10,CTTCCGTC,0.403
11,AACTAGAC,-0.106
12,ATAGTTAA,-0.038
13,CGGCGAGA,0.0811
14,ATCCGGGG,0.389
15,CGTCGGAA,0.411
16,CCTCCGTA,0.222
17,CTCTCGTA,-0.00771
18,CCGTTCCG,0.477
19,CCTGTAGC,-0.282
20,CGGGAAGA,0.391
21,TGGGAACA,0.0839
22,CCCGGCAA,0.286
23,GAGCGGAA,0.415
24,GGCCGGGA,0.39
25,CTTCGGAA,0.438
26,CTGCGGCA,0.0359

row,Sequence,PBM E-score
1,CAGTTGGA,-0.0903
2,ACCCGGAT,0.31
3,GCTTGGCC,-0.00234
4,TTCCGAAA,0.41
5,AAAGAGGA,-0.131
6,GGGCCCCA,0.092
7,CCACGGAG,0.429
8,CGGGACAG,0.359
9,CAGGCGTA,-0.145
10,ACCGGTTG,0.208
11,GATCCGGC,0.369
12,ATCAGGAT,0.113
13,CCAAGAGG,-0.122
14,ATCGCCGC,0.166
15,CGGGAAAG,0.281
16,AATAGCGT,0.0358
17,GAACTAGC,-0.00564
18,CTTAGGGA,-0.353
19,ATGGAAAA,0.0967
20,CCGCGCGC,0.332
21,ACAATTTG,-0.117
22,AATCCCCG,0.296
23,ATGTCGAC,0.0706
24,CCCTTCCG,0.392
25,CAAAAAAA,0.211
26,CCGGACGA,0.36

row,Sequence,PBM E-score
1,CGCTTTGC,0.0905
2,CCGGTTCC,0.426
3,CGACCGAG,0.124
4,CCCACCCA,0.073
5,GCCGGCGC,0.372
6,AGCTCTGC,-0.217
7,GGAAGCCA,0.0692
8,CATTCGGA,0.356
9,AGGAAGGC,-0.185
10,ATCAGCGA,-0.0101
11,CTCACGGA,0.325
12,CTTCCGCA,0.307
13,CCGTTTTC,0.202
14,CCGGCAGC,0.362
15,TCTCTACA,-0.249
16,CGAGAGGC,-0.119
17,ATAACGGC,0.135
18,CCGGGCCC,0.345
19,CCCCAACA,-0.274
20,AGCACAAA,0.12
21,AACTCCGT,0.271
22,GTCATCCA,-0.0723
23,GAGCGGTA,0.0552
24,GTTCCTGA,-0.0384
25,GGGAGATA,0.0536
26,ATCCGCCA,0.185

row,Sequence,PBM E-score
1,CGGGATCC,0.417
2,AGCTAAAT,-0.165
3,TCGTTCAA,-0.125
4,ATCCCGTG,0.396
5,AAGCCGTC,0.178
6,ATATCCGC,0.333
7,CGCTATCA,0.0421
8,CTCCGTGC,0.263
9,CGCCGTCC,0.115
10,ACCGCGCA,0.0742
11,ACGCGGAC,0.229
12,CACGGGAG,0.0682
13,CGGGATGA,0.369
14,GGAGTCAC,-0.0786
15,CATTGCAC,-0.0987
16,AACAGCTT,0.048
17,GCAGTCGC,-0.0644
18,AAGGAACA,-0.129
19,CATGCCGG,0.36
20,CTTCGGTA,-0.0957
21,GATCCATC,0.232
